The list is not random: actives were taken first. Their share in the collection is about 17%.
TGFb inhibitor: TGF-b pathway inhibition. actives 1.2% (n = 410,000). AID 588855. Potency, µM (titrated, usually from 46.1 µM), usual class: inhibitors. HepG2 CAGA-GFP TGF-b/SMAD3 reporter, GFP fluorescence, 18 h; TGF-beta stimulated, 500 pg/mL final; also: nearly all actives have a fitted effect of over 65% in size
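Per well, imaged GFP fluorescence of HEPG2 CAGA-GFP cells gives the signal; cells get compound, then TGF-beta (500 pg/mL final), 18 h at 37 degrees C; %Activity versus -TGF-beta and +DMSO controls.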
DT40 TDP1 CPT: DT40-hTDP1 cell growth loss with CPT | chicken DT40 Tdp1-/-;hTDP1 cells + 20 nM CPT, ATP luminescence, 48 h | AID 686979 | Potency, µM (doses to about 46.2 µM), hits mostly inhibitors | actives 12% (n = 420,000); also: nearly all actives have a fitted effect of over 55% in size
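Chicken DT40 Tdp1-/- cells stably complemented with human TDP1 were seeded at 400 cells/well in medium containing 20 nM camptothecin, exposed to pin-transferred compounds, and grown at 37 °C for at least 48 hr. Viability was read as ATP luminescence.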
HT1080-NT tox: kills 2HG-producing HT-1080-NT fibrosarcoma cells; HT-1080-NT fibrosarcoma viability, CellTiter-Glo ATP luminescence, 48 h; Potency, µM (highest dose often 46.1 µM), most hits filed as cytotoxic; actives 1.6% (n = 360,000); AID 686970;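 also: NT is the 2HG producing partner of a matched IDH1 knockdown line; nearly all actives have a fitted effect of over 55% in size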
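Toxicity toward the 2HG-producing NT line was scored as %Activity, normalised to DMSO and no-cell wells, from CellTiter-Glo luminescence after 48 hours' treatment.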
HT1080 IDH1KD tx: toxicity to HT-1080 IDH1 knockdown cells (counter line). HT-1080 IDH1 knockdown viability, ATP luminescence, 48 h. Potency, µM (titrated, usually from 46.1 µM), usual class: cytotoxic. actives 2% (n = 360,000). AID 686971
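CellTiter-Glo luminescence after 48 h compound exposure at 37 degrees C of IDH1-knockdown HT-1080 cells in 5% FBS RPMI. %Activity scaled between DMSO wells and cell-free media wells, with curves fitted and assigned curve classes.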
TDP1 cell noCPT: qHTS for Inhibitors of human tyrosyl-DNA phosphodiesterase 1 (TDP1): qHTS in cells in absence of CPT; Potency, µM (highest dose often 46.2 µM), hits mostly inhibitors; DT40 Tdp1-/- hTDP1 cells, no CPT, ATP luminescence, 48 h; actives 15% (n = 420,000); also: nearly all actives have a fitted effect of over 55% in size
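Camptothecin absent (DMSO only). Human TDP1-complemented DT40 knockout cells, 400 cells/well, 37 °C for minimum 48 hr; ATP measured via CellTiter-Glo, 30 min dark incubation, luminescence.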
HepG2 tox: kills HepG2 cells in TGF-b inhibitor counter-screen; HepG2 CAGA-GFP viability, ATP luminescence, 18 h; Potency, µM (titrated, usually from 46.1 µM), actives largely listed as cytotoxic; actives 0.76% (n = 410,000)
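CellTiter-Glo luminescence gave cytotoxicity after 18 hours at 37 degrees C. The cells were HepG2 CAGA-GFP in 1% FBS DMEM, stimulated with 500 pg/mL TGF-beta after compound addition. %Activity was normalised to no-cell wells (complete cell-killing) and DMSO (no toxicity), and curves were fitted and classified.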
Large screens that a line does not name were inactive. Calls follow the shape of the dose curve; as a rule, active = well fitted curve in the direction sought with a large enough effect; inconclusive = small, poorly fitted or top-dose-only effect, or another doubt; inactive = no such curve, though single readings can be large; an effect the other way counts as inactive or inconclusive.

O=C(CSc1nc2c(sc3ccccc32)c(=O)n1CCCC(=O)NC1CCCC1)Nc1ccc(F)cc1	none (no result: HT1080-NT tox, HT1080 IDH1KD tx)
C/C(COc1ccccc1)=N\NC(=O)c1nnn(-c2nonc2N)c1CSc1ccc(C)cc1	none
COc1cc(C(=O)c2ccc3c(c2)OCO3)cc(OC)c1OC	DT40 TDP1 CPT 2.6µM, HT1080-NT tox inconclusive, HT1080 IDH1KD tx 2.6µM, TDP1 cell noCPT 5.2µM
Cn1c(=O)n(C)c2cc([N+](=O)[O-])c(N3CCN(C(=O)c4ccccc4)CC3)cc21	DT40 TDP1 CPT 15µM, TDP1 cell noCPT 18µM
O=C1c2[nH]nc(-c3ccccc3O)c2C(c2cccc(Br)c2)N1Cc1ccncc1 (configuration not stated)	TGFb inhibitor inconclusive, DT40 TDP1 CPT 2.91µM, TDP1 cell noCPT 1.16µM (no result: HT1080-NT tox, HT1080 IDH1KD tx)
COc1ccc2[nH]c3c(=O)n4c(nc3c2c1)SCC4	none
Cn1nc(C(=O)OCC(=O)NCc2ccc(Cl)cc2Cl)c2ccccc2c1=O	none
C/C(=N\NC(=O)c1ccccc1Cl)c1ccccn1	TGFb inhibitor inconclusive, DT40 TDP1 CPT 2.9µM, HT1080-NT tox inconclusive, HT1080 IDH1KD tx inconclusive, TDP1 cell noCPT 2.9µM
O=C(c1cccc(F)c1)N1CCC2(CC1)CN(c1ccccc1)C2	DT40 TDP1 CPT 7.3µM, TDP1 cell noCPT 16µM (no result: TGFb inhibitor, HT1080-NT tox, HT1080 IDH1KD tx, HepG2 tox)
CSC(=S)N/N=C(\C)c1ccccc1	TGFb inhibitor inconclusive, DT40 TDP1 CPT 3.26µM, TDP1 cell noCPT inconclusive
CCC(=O)OCCNc1cc(Sc2nc3ccccc3s2)c2nonc2c1[N+](=O)[O-]	TGFb inhibitor 7.9µM, DT40 TDP1 CPT 1.6µM, HT1080 IDH1KD tx 2.8µM, TDP1 cell noCPT 2.1µM, HepG2 tox 13µM
CCc1ccc(NC(=O)C2CCN(c3nc(-c4ccc(OC)cc4)no3)CC2)cc1	none (no result: HT1080-NT tox, HT1080 IDH1KD tx)
CCOC(=O)C[N+](CC)(CC)CC#Cc1ccccc1	none
[O-][n+]1cccc(CO)c1	none (no result: TGFb inhibitor, HT1080-NT tox, HT1080 IDH1KD tx, HepG2 tox)
COC(=O)N1CCC2(CC1)CCN(c1ccccc1)CC2	TDP1 cell noCPT inconclusive (no result: TGFb inhibitor, HT1080-NT tox, HT1080 IDH1KD tx, HepG2 tox)
O=[N+]([O-])c1ccc(N2CCOCC2)cc1NC(c1ccccc1)c1ccccc1	DT40 TDP1 CPT 16.4µM, TDP1 cell noCPT inconclusive
COC(=O)C1=C(C)NC(=O)/C1=C\c1cc(C)n(-c2ccc(F)cc2)c1C	none
COc1ccc(-c2csc(C(C)(NC(C)=O)c3ccccc3)n2)cn1 (configuration not stated)	DT40 TDP1 CPT inconclusive, TDP1 cell noCPT inconclusive
COc1ccc(-c2onc(C)c2C)cc1S(=O)(=O)Nc1cc(Cl)ccc1C	DT40 TDP1 CPT 3.66µM, TDP1 cell noCPT 3.66µM (no result: HT1080-NT tox, HT1080 IDH1KD tx)
Oc1ccc(Cl)cc1Nc1nc(NCC2CCCO2)c2ccccc2n1 (configuration not stated)	TGFb inhibitor inconclusive (no result: DT40 TDP1 CPT, HT1080-NT tox, HT1080 IDH1KD tx, TDP1 cell noCPT)
COC(=O)c1[nH]nc(C(=O)OC(C)(C)C)c1-c1ccccc1	TGFb inhibitor inconclusive, DT40 TDP1 CPT 16µM, TDP1 cell noCPT 13µM
CCOc1cc(NC(=O)c2ccccc2[N+](=O)[O-])c(OCC)cc1NC(=O)CC(C)C	none
CC(C)N(C(=O)[C@H]1CC(CC(=O)NCc2cccc(C(F)(F)F)c2)C(=O)N2CCc3c([nH]c4ccccc34)[C@]12C)C(C)C (some centres not stated)	TGFb inhibitor 13µM, DT40 TDP1 CPT 18µM, TDP1 cell noCPT 23µM
Clc1ccccc1CSc1ncccn1	none
COc1ccc([C@H]2CC(=O)C=C(c3cc(C=O)ccc3OC)C2)cc1	TGFb inhibitor inconclusive, DT40 TDP1 CPT 4.61µM, HT1080-NT tox inconclusive, HT1080 IDH1KD tx 14.6µM, TDP1 cell noCPT 5.8µM
CC(C)CC(COCc1cccc(C(F)(F)F)c1)N1CCN(C(=O)c2cccc(C(F)(F)F)c2)CCC1=O (configuration not stated)	TGFb inhibitor inconclusive, DT40 TDP1 CPT 16µM, TDP1 cell noCPT 23µM
